# A selection: hits, their analogues and other compounds. The true share with any hit is near 21%.
# CHX counter: counter-screen hit for Shiga toxin inhibitors, cycloheximide; cell reporter, cycloheximide protein synthesis inhibition counterscreen; max response, %; AID 2314; hit rate 12% among 300,000; in the data active = max response mostly above about 13%, no sharp cut-off; inactive = mostly below about 14%; note: read at 38.3 µM for the half of the compounds with a filed dose; 0% is about no effect
# Pf growth 48h: P. falciparum growth inhibition at 48 hours (one generation) | P. falciparum luciferase growth in erythrocytes, 48 h | Potency, µM (series often up to 28.7 µM), for the others: at the highest dose activity change, negative = inhibition, hits mostly inhibitors | hit rate 5.9% among 310,000 | AID 504832; note: potency is the fitted concentration of half-maximal effect; % is set by controls: 0 for no effect and ±100 for the full control effect
#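 Compounds are pin-transferred into medium, infected erythrocytes (2% hematocrit, 0.1% parasitemia final) are added, and plates sit one parasite generation at 37 C in 5% CO2. Detection reagent is then added and luminescence measured.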
# NS1 inh: inhibitors of influenza NS1 protein function; hit rate 0.4% among 270,000; Potency, µM (titrated, usually from 46.1 µM), without a hit: at the top dose activity, positive = more growth; AID 2326; calls by dose curve; note: potency is the fitted concentration of half-maximal effect; actives are rising curves; nearly all actives have a fitted effect of over 50% in size
#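 A cell-based growth assay was used: compounds that relieve NS1-induced slow growth of budding yeast raise OD600. Assay medium was yeast nitrogen base with ammonium sulphate and -URA supplement, pH 6.0, with 2% galactose.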
# Shiga toxin inh: inhibitors of Shiga toxin in Vero cells; AID 2315; inhibition, % at 38.7 µM; Vero cells, Shiga toxin protein synthesis inhibition reporter; hit rate 9.2% among 290,000; in the data active = inhibition mostly above about 28%, no sharp cut-off; inactive = mostly below about 43%; note: 0% is about no effect
# Pf growth 96h: P. falciparum growth inhibition at 96 hour, primary screen for plastid delayed-death inhibitors; P. falciparum luciferase reporter growth, 96 h; Potency, µM (doses to about 28.7 µM), inactives show at the highest dose activity change, negative = inhibition, actives largely listed as inhibitors; hit rate 6.9% among 320,000; note: potency is the fitted concentration of half-maximal effect; % is set by controls: 0 for no effect and ±100 for the full control effect
#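 Delayed-death screen, second-generation endpoint: infected erythrocytes, 2% hematocrit, 0.05% parasitemia final; 96 hours at 37 C, 5% CO2; luciferase detection reagent; luminescence decrease equals reduced growth.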
# SARS PLpro yeast: inhibitors of SARS-CoV papain-like protease in yeast; Potency, µM (titrated, usually from 32.9 µM), for inactives: top-dose activity, positive = growth rescue, hits mostly activators; S. cerevisiae expressing SARS-CoV PLpro, growth rescue; hit rate 0.19% among 330,000; AID 485353; calls by dose curve; note: potency is the fitted concentration of half-maximal effect; 0% is about no effect; nearly all actives have a fitted effect of over 55% in size
# * marks the source's active call; other numbers are inactive results; ? = inconclusive; · = no result given. Unless noted, calls come from the whole dose curve; as a rule, active = well fitted inhibition curve with a large enough effect; inconclusive = small, poorly fitted or top-dose-only effect, or another doubt; inactive = no such curve, though single readings can be large or run the other way.
SMILES,CHX counter,Pf growth 48h,NS1 inh,Shiga toxin inh,Pf growth 96h,SARS PLpro yeast
Cc1ccc(-c2ccc(NC(=O)C3C4C=CC(C4)C3C(=O)O)cc2)o1 (stereo not drawn),46*,·,-14%,62*,176%,8%
COC(=O)Cc1ccc(NC(=O)c2ccc(C(C)(C)C)cc2)cc1,1,·,-83%,-6,?,-11%
COc1ccc(NC(=O)c2cc(Br)c(Br)s2)cn1,24*,-13%,·,91*,20%,-26%
COc1ccccc1/C=N/Nc1nccnc1Cl,35*,·,1%,66*,-10%,1%
CC1CCN(C(=O)c2ncn(Cc3ccccc3)c2C(=O)N2CCC(C)CC2)CC1,·,·,·,·,·,2%
COc1cc(/C=N/NS(=O)(=O)c2ccc(C)c([N+](=O)[O-])c2)cc([N+](=O)[O-])c1O,-1,-31%,20%,·,?,1%
O=C(c1ccccc1)c1nn(-c2ccccc2)c(=O)cc1C(F)(F)F,17*,91%,-1%,27,0%,2%
C/C(CC(=O)Nc1ccccn1)=N\NC(=O)C(=O)Nc1ccccc1C,1,-4%,4%,-20,1.9µM*,-1%
COc1ccc(-c2nc(C#N)c(NCc3ccccc3Cl)o2)cc1,21,10%,-8%,11,?,·
CCOc1ccc2nc(SCC(=O)N(C)C)[nH]c2c1,71*,·,10%,74*,204%,14%
COc1ccc(-c2[nH]ncc2CNC(C)Cc2ccsc2)c(F)c1 (stereo not drawn),1,-21%,-8%,-12,4.7µM*,0%
Cn1c(SCC(=O)Nc2ccc3nc(SCC(=O)N4CCCC4)sc3c2)nnc1-c1ccc(N)cc1,-2,·,21%,-5,1.3µM*,-2%
Cn1ncc2c(Nc3cc(Cl)cc(Cl)c3)ncnc21,-3,-23%,-22%,1,-26%,-11%
CCOC(=O)N1CCC(Nc2c(-c3ccc(C)cc3)c(=O)c2=O)CC1,3,-1%,-3%,11,3%,-6%
CC1CCCC(n2c(=S)[nH]c3ccccc3c2=O)C1C (stereo not drawn),-8,?,?,-10,?,-10%
COC(=O)C1=C(C)N(Cc2ccccc2)C(=NCc2cccc(Cl)c2)N[C@H]1c1cccc(F)c1,-10,8.3µM*,-52%,-17,?,1%
O=C(NCC(O)c1ccccc1)c1ccccc1 (stereo not drawn),32*,233%,5%,60*,262%,0%
CCOC(=O)c1c(NC(=O)CSc2nnnn2-c2ccc(OC)cc2)sc(C)c1C,-2,·,-2%,-27,?,-10%
CCCCn1c(=O)c2c(O)cc(=O)oc2c2ccccc21,1,42%,-76%,7,?,-5%
CCOC(=O)c1[nH]c(Cc2[nH]c(C(=O)OCC)c(C)c2CCC(=O)OC)c(CCC(=O)OC)c1C,-1,1.7µM*,2%,-9,89%,3%
Cn1c(=O)n(C)c2cc(NC(=O)c3ccccc3[N+](=O)[O-])c(Br)cc21,1,?,11%,18,?,0%
COc1ccc(CCC(=O)Nc2ccc(S(=O)(=O)N3CCOCC3)cc2)cc1,5,-18%,7%,2,231%,1%
CCCCOC(=O)Nc1ccc2c(C)cc(=O)oc2c1,52*,88%,-7%,59*,128%,-13%
CC(=O)Nc1ccc(SC(C)C(=O)NC2CCCC2)cc1 (stereo not drawn),-6,13%,6%,-12,4%,10%
COc1ccccc1N1CCN(C(c2cc3ccc(C)cc3[nH]c2=O)c2nnnn2C2CCCC2)CC1 (stereo not drawn),-3,1.9µM*,2%,4,-19%,-16%
Cc1cccc(OCC(=O)NCC(=O)N/N=C/c2ccccc2)c1,-3,24%,6%,-2,27%,1%
CC(=O)c1ccn(S(=O)(=O)c2ccccc2)c1,-5,14%,17%,-8,25%,6%
COc1ccc(C(CC(=O)Nc2ccccn2)N2Cc3ccccc3C2=O)cc1 (stereo not drawn),30*,11%,-4%,88*,12%,0%
COc1cccc(/C=N/NC(=O)CNC(=O)CCc2ccccc2)c1O,30*,?,-3%,66*,153%,0%
